Holding throughout (assay): DAPPL (digital affinity profiling via proximity ligation, sequencing); 10 mM Tris-HCl pH 7.5, 50 mM NaCl, 1 mM DTT, 4% glycerol, room temperature, 30 min; GST-TFs on glutathione beads, 16-mer random dsDNA library, 0.1% formaldehyde crosslink after washing; high values mean tight binding
In one assay the target is T1, FLI1 (Homo sapiens, UniProt Q01543 1-452).
T1 sequence: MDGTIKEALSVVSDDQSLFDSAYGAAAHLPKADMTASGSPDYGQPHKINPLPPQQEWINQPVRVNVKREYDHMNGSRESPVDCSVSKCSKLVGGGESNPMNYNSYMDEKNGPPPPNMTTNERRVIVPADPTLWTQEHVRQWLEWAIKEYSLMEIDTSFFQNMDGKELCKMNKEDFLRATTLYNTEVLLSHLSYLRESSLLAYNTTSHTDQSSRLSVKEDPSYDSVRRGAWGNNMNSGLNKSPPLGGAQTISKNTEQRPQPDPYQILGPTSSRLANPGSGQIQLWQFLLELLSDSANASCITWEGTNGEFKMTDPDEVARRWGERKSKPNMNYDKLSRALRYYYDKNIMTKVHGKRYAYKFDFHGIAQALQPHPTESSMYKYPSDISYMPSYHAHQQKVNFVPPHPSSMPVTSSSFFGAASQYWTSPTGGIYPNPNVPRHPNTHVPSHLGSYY
The following applies: protein: recombinant; tags: N-terminal GST; dsDNA, one strand shown. The essentials: (§1)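 Sequencing on an Illumina NextSeq500 followed washing, crosslinking with 0.1% formaldehyde, proximity ligation (BsaI/T4 ligase, 1 h, 37 °C) and PCR amplification of pools that had been incubated for 30 min at room temperature with 200 nmole of a random double-stranded 16-mer DNA library in Tris/NaCl/DTT/glycerol buffer. Each pool held DNA-barcoded human transcription factors, expressed in yeast as GST fusions and captured on glutathione beads, plus a tag-only sample. Binding signal is a hexamer's read frequency for a factor divided by its frequency in the tag-only sample.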

For a further assay, the target named is T2, ELK1 (Homo sapiens, UniProt P19419 1-428).
T2 sequence: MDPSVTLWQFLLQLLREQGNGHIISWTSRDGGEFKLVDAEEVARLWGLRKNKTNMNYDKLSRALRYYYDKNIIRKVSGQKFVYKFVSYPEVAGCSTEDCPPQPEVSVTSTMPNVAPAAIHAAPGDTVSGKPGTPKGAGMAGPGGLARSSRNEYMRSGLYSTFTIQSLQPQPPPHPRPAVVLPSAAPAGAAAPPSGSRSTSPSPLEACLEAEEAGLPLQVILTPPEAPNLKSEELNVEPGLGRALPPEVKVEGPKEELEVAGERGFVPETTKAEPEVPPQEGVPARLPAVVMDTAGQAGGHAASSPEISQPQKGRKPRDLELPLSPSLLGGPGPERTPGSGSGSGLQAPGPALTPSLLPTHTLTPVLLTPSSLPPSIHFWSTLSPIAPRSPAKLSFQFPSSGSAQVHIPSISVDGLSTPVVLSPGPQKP
The following applies: protein: recombinant; tags: N-terminal GST; dsDNA, one strand shown. The essentials: as §1

In another assay the target is T3, GABPA (Homo sapiens, UniProt Q06546 1-454).
T3 sequence: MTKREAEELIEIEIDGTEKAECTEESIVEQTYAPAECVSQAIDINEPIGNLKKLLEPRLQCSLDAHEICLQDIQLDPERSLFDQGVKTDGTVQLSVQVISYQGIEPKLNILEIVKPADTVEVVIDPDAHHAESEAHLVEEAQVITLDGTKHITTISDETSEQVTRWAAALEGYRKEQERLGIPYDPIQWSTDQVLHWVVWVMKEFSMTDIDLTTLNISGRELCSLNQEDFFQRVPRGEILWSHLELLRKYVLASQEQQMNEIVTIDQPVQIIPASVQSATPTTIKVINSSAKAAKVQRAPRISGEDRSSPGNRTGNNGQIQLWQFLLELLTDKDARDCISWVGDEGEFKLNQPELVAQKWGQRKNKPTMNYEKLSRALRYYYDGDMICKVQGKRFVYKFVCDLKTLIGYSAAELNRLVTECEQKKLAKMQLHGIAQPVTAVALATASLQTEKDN
To be noted: protein: recombinant; tags: N-terminal GST; dsDNA, one strand shown. Put shortly: as §1

For a further assay, the target named is T4, ERG (Homo sapiens, UniProt P11308 1-479).
T4 sequence: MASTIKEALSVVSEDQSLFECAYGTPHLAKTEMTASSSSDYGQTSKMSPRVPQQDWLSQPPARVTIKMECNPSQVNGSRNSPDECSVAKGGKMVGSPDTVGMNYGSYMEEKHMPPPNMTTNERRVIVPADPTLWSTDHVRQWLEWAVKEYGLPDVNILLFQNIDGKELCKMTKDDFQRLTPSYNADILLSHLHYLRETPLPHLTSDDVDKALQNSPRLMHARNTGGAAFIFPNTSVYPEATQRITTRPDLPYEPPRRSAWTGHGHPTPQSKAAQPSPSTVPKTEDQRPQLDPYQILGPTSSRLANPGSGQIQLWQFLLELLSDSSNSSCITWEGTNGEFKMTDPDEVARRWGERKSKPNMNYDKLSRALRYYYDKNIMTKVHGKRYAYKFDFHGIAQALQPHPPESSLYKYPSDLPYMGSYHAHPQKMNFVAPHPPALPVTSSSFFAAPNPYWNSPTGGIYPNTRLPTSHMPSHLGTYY
To be noted: protein: recombinant; tags: N-terminal GST; dsDNA, one strand shown. Put shortly:
as §1

In another assay the target is ELF1 (Homo sapiens, UniProt P32519 1-619). To be noted: protein: recombinant; tags: N-terminal GST; dsDNA, one strand shown. The essentials: as §1
Chain of ELF1 (P32519 whole entry): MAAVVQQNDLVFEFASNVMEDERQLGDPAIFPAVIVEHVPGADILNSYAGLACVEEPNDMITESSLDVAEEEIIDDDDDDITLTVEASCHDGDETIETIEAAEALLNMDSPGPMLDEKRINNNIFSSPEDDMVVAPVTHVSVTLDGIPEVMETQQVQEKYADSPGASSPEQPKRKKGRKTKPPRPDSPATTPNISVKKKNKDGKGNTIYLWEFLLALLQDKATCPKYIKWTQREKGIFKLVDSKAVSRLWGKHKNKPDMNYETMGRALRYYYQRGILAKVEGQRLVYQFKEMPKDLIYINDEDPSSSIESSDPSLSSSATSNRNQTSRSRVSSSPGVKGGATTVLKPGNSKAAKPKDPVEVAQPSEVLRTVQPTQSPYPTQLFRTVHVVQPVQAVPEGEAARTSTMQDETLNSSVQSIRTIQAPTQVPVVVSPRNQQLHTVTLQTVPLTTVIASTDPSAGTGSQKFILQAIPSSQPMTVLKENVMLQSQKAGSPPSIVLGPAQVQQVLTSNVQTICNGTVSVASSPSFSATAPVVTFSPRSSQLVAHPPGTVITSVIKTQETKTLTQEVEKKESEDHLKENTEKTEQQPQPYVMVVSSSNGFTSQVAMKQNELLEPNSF
For a further assay, the target named is T5, EHF (Homo sapiens, UniProt Q9NZC4 1-300).
T5 sequence: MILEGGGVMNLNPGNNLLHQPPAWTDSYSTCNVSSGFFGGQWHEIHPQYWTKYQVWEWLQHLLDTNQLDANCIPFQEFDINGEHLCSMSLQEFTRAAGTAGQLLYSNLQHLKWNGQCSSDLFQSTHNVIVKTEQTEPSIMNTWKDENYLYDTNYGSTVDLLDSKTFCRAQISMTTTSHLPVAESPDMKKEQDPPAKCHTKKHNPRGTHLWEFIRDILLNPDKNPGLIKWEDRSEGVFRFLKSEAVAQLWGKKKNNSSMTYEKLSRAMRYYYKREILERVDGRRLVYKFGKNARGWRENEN
To be noted: protein: recombinant; tags: N-terminal GST; dsDNA, one strand shown. Put shortly:
as §1

The next assay deals with SPI1 (Homo sapiens, UniProt P17947 1-270). To be noted: protein: recombinant; tags: N-terminal GST; dsDNA, one strand shown. The essentials: as §1
The target in the next assay is SPIB (Homo sapiens, UniProt Q01892 1-262). To be noted: protein: recombinant; tags: N-terminal GST; dsDNA, one strand shown. Put shortly: as §1
Chain of SPIB (Q01892 whole entry): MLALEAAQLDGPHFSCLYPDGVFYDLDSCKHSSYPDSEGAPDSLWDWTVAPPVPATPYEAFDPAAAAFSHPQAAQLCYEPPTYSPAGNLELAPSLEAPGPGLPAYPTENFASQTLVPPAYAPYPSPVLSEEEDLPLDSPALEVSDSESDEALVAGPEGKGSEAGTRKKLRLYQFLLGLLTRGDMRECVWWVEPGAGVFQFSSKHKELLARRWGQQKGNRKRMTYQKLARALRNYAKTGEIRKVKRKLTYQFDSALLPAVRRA
The next assay deals with T6, ELK3 (Homo sapiens, UniProt P41970 1-407).
T6 sequence: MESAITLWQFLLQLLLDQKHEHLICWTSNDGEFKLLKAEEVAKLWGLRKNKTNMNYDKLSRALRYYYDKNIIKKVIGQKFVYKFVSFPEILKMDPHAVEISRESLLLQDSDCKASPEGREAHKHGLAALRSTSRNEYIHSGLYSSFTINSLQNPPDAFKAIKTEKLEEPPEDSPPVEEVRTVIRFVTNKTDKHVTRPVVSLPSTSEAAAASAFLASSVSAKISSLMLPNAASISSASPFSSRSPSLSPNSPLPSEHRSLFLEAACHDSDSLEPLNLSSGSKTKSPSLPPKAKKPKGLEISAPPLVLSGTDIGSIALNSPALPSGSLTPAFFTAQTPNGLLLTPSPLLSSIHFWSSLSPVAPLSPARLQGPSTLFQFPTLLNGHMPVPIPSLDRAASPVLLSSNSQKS
The following applies: protein: recombinant; tags: N-terminal GST; dsDNA, one strand shown. The essentials: as §1

A further assay concerns the target T7, FEV (Homo sapiens, UniProt Q99581 1-238).
T7 sequence: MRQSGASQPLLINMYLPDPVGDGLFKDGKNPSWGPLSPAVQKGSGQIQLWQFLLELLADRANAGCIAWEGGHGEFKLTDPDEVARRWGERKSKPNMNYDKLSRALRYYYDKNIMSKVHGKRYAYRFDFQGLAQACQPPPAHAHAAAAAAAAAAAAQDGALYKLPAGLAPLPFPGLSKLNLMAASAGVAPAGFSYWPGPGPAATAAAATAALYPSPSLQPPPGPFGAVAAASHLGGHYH
The following applies: protein: recombinant; tags: N-terminal GST; dsDNA, one strand shown. Put shortly: as §1

Another assay has as its target ETV5 (Homo sapiens, UniProt P41161 1-510). To be noted: protein: recombinant; tags: N-terminal GST; dsDNA, one strand shown. Put shortly: as §1
The target of the next assay is HSF1 (Homo sapiens, UniProt Q00613 1-529). The following applies: protein: recombinant; tags: N-terminal GST; chain copies: 3; dsDNA, one strand shown. The essentials:
as §1

The target in another assay is T8, SPIC (Homo sapiens, UniProt Q8N5J4 1-248).
T8 sequence: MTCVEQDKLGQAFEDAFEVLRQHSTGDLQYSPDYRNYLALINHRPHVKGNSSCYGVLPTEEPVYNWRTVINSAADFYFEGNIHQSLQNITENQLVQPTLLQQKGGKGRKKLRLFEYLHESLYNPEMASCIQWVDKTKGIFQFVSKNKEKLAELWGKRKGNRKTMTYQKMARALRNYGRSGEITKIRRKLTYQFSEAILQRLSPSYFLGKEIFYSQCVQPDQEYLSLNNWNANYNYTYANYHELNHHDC
To be noted: protein: recombinant; tags: N-terminal GST; dsDNA, one strand shown. Put shortly:
as §1

The next assay has as its target ELF4 (Homo sapiens, UniProt Q99607 1-663). To be noted: protein: recombinant; tags: N-terminal GST; dsDNA, one strand shown. The essentials: as §1
The target of another assay is T9, ELK4 (Homo sapiens, UniProt P28324-2 1-405).
T9 sequence: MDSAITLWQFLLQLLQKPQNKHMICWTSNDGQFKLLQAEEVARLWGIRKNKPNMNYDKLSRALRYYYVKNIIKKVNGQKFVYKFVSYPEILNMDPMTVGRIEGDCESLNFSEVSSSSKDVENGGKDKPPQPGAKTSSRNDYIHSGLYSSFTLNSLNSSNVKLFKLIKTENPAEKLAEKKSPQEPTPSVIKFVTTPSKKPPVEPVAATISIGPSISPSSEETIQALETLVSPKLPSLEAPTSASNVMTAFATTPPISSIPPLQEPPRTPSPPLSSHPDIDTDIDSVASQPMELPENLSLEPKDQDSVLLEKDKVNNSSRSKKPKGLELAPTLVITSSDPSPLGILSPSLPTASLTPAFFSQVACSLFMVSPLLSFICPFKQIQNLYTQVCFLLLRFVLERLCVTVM
The following applies: protein: recombinant; tags: N-terminal GST; dsDNA, one strand shown. The essentials: as §1

Another assay concerns the target T10, ETV2 (Homo sapiens, UniProt O00321 1-342).
T10 sequence: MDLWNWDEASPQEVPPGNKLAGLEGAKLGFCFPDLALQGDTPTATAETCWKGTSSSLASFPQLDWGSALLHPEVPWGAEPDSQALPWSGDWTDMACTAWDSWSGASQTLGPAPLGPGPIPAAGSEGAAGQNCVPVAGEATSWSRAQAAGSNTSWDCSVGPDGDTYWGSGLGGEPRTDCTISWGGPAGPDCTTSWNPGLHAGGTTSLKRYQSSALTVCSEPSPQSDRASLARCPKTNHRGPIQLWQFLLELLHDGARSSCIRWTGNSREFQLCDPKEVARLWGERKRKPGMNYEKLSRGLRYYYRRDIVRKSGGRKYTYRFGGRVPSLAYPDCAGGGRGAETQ
To be noted: protein: recombinant; tags: N-terminal GST; dsDNA, one strand shown. The essentials: as §1

A further assay addresses T11, ELF3 (Homo sapiens, UniProt P78545 1-371).
T11 sequence: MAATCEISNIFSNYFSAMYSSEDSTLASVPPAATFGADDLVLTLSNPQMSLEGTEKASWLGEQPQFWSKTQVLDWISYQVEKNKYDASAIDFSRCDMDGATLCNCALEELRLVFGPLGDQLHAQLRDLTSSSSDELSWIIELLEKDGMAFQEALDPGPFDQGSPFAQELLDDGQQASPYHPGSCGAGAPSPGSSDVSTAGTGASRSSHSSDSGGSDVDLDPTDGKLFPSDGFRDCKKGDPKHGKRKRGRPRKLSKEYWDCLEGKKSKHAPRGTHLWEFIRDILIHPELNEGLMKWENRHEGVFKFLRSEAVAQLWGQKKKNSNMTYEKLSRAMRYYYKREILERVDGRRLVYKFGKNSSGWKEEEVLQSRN
To be noted: protein: recombinant; tags: N-terminal GST; dsDNA, one strand shown. The essentials:
as §1

The target of a further assay is ETV1 (Homo sapiens, UniProt P50549 1-477). To be noted: protein: recombinant; tags: N-terminal GST; dsDNA, one strand shown. Put shortly: as §1
Chain of ETV1 (P50549 whole entry): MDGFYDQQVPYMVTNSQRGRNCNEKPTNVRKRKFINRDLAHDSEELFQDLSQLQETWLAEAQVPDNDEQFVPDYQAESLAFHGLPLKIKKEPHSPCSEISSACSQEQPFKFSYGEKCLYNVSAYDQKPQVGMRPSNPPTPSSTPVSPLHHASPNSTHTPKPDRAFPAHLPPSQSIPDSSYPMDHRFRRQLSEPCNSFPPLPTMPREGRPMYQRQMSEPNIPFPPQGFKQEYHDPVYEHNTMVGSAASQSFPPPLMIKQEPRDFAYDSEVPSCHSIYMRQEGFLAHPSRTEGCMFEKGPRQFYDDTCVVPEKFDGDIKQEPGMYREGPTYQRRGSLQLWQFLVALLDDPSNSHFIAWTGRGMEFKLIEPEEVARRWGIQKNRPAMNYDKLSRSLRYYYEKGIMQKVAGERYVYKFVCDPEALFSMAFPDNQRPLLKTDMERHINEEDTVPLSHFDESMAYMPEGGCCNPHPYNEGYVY

Chain of ETV5 (P41161 whole entry): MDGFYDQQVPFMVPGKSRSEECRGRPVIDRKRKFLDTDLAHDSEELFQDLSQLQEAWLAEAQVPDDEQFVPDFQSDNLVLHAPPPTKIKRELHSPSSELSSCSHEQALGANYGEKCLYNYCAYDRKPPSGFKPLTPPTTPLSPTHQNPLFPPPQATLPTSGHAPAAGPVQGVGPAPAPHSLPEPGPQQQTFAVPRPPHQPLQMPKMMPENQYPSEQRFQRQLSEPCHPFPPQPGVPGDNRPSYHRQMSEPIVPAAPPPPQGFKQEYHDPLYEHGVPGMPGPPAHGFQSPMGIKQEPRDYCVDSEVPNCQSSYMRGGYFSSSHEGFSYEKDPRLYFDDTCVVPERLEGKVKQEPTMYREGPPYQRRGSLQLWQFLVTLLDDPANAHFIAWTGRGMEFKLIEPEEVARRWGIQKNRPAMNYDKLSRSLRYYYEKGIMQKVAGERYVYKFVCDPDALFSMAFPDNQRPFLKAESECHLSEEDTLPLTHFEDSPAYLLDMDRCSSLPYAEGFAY
Chain of ELF4 (Q99607 whole entry): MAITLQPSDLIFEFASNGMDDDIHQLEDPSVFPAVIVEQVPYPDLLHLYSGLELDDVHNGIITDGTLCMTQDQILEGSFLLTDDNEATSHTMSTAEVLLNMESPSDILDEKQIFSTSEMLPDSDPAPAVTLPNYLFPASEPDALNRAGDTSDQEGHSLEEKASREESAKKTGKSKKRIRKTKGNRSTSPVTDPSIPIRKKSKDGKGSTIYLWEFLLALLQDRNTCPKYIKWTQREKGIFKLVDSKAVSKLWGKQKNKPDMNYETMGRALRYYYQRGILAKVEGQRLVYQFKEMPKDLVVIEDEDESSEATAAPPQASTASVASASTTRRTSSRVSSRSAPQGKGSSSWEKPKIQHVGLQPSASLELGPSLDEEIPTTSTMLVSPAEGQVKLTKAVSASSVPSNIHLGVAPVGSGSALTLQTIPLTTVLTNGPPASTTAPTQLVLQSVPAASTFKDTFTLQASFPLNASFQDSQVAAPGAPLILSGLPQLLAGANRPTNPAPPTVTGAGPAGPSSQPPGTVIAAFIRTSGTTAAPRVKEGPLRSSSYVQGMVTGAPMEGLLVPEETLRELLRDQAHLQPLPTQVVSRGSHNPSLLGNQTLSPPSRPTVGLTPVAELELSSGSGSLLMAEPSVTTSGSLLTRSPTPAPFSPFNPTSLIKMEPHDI
Chain of HSF1 (Q00613 whole entry): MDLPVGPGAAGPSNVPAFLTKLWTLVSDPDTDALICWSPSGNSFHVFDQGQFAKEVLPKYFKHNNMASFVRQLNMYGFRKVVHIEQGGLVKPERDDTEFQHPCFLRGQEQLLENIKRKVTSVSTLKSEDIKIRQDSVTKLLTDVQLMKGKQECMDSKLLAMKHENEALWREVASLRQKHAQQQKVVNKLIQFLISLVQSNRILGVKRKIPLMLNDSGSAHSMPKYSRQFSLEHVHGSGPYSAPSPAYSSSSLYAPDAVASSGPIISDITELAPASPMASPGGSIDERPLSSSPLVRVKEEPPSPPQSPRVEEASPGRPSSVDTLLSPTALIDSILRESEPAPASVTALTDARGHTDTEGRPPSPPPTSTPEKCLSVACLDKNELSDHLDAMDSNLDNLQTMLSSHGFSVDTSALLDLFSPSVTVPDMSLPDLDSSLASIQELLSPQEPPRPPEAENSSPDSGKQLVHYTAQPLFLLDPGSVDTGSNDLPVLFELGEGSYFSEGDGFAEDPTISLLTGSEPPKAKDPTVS

As for CGTCCT, the binding signal with FLI1 is 1.28 fold enrichment (6-mer frequency, TF over GST control); with ELK1, 1.44 fold enrichment (6-mer frequency, TF over GST control); in the assay with GABPA, 1.32 fold enrichment (6-mer frequency, TF over GST control); with ERG it was 1.41 fold enrichment (6-mer frequency, TF over GST control); with ELF1, 1.3 fold enrichment (6-mer frequency, TF over GST control); with EHF, 1.37 fold enrichment (6-mer frequency, TF over GST control). Moreover, the binding signal with SPI1 was 1.42 fold enrichment (6-mer frequency, TF over GST control); with SPIB it was 1.38 fold enrichment (6-mer frequency, TF over GST control); in the assay with ELK3, 1.47 fold enrichment (6-mer frequency, TF over GST control); with FEV, 1.38 fold enrichment (6-mer frequency, TF over GST control); with ETV5 it was 1.32 fold enrichment (6-mer frequency, TF over GST control); with HSF1, 1.08 fold enrichment (6-mer frequency, TF over GST control). Further, the binding signal with SPIC was 1.27 fold enrichment (6-mer frequency, TF over GST control); with ELF4, 1.44 fold enrichment (6-mer frequency, TF over GST control); with ELK4, 1.4 fold enrichment (6-mer frequency, TF over GST control); with ETV2, 1.66 fold enrichment (6-mer frequency, TF over GST control); in the assay with ELF3 it was 1.31 fold enrichment (6-mer frequency, TF over GST control); with ETV1, 1.24 fold enrichment (6-mer frequency, TF over GST control).

Values taken from paper PMC7862700, “An all-to-all approach to the identification of sequence-specific readers for epigenetic DNA modifications on cytosine”.
